Assay [1] in a line: Cell Viability - BJ (AID 421; calls by dose curve;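 also: potency is read from the fitted curve at half-maximal effect; cells exposed to compound for 40 hours at 37 °C before readout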). The note with it: BJ fibroblast viability, qHTS. The gist of the method:
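Cytotoxicity in human BJ foreskin fibroblasts is scored as loss of cellular ATP after a 40-hour exposure, measured by luciferase luminescence. Controls are DMSO and 100 uM tamoxifen.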
(In general: In qHTS, concentration-response curves come from the screen itself.)

Assay [2] in a line: Cell Viability - Jurkat (AID 426;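 active = dose-dependent loss of cell ATP signal giving a full or clear fitted curve, ranked by lower potency value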;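 also: potency is read from the fitted curve at half-maximal effect; cells exposed to compound for 40 hours at 37 °C before ATP read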). The conditions noted are these: qHTS. The method in brief:
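Cytotoxicity was scored as loss of cellular ATP, measured by luciferase-based luminescence, in Jurkat clone E6-1 cells after 40 h compound treatment; tamoxifen and doxorubicin served as positive controls.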

Assay [3] can be described thus: Cell Viability - Hek293 (AID 427;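 active = compounds whose dose-response curve shows a full or clear partial loss of cell viability, called from curve shape rather than a numeric limit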;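 also: potency is read from the fitted curve at half-maximal effect; cells exposed to compound for 40 hours at 37 °C before reading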). The note with it: qHTS. The method in brief: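 qHTS, human embryonic kidney (adenovirus-transformed) cells; 40 hr cpd, 37 °C; CellTiter-Glo ATP luminescence. Norm: DMSO = 0, 100 uM tamoxifen = 100% inhibition. Hill-fit AC50.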
The nature of assay [4]: Cell Viability - HepG2 (AID 433; calls by dose curve;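 also: potency is read from the fitted curve at half-maximal effect; potency for ATP loss meaning cytotoxicity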). The note with it: qHTS. The gist of the method: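 Cytotoxicity is scored as loss of intracellular ATP in HepG2 cells exposed to compounds for 40 h. Concentration-response curves, normalized to DMSO and 100 uM tamoxifen, give AC50 values.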
Assay [5] in a line: Cell Viability - MRC5 (AID 434; calls by dose curve;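 also: potency is read from the fitted curve at half-maximal effect; cells exposed to compound for 40 hours at 37 °C; potency reflects cytotoxicity seen as loss of intracellular ATP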). The conditions noted are these: MRC5 lung fibroblast viability, qHTS. The gist of the method:
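Decrease in intracellular ATP, quantified by luciferase light output, reflects compound toxicity toward MRC5 cells exposed for 40 hr in complete culture medium. Concentration-response curves, scaled between DMSO and 100 uM tamoxifen, gave AC50 values.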

The nature of assay [6]: Cell Viability - SK-N-SH (AID 435; calls by dose curve;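 also: potency is read from the fitted curve at half-maximal effect; compound exposure lasted 40 h at 37 °C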). The note with it: SK-N-SH neuroblastoma cell viability qHTS. The gist of the method:
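Cells seeded at 1500 per well and incubated 5 hr at 37 °C. Compound added, then 40 hr at 37 °C. CellTiter-Glo added, 20 min at room temperature, luminescence read.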

The target in assay [7] is Mitogen-activated protein kinase 10 (Mus musculus) (UniProt Q61831). In words: JNK3 AlphaScreen Assay (AID 530; active = well fitted curve in either direction with a large enough effect, not every such curve was filed as active;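 also: kinase came from lysate of stimulated human HepG2 cells; % is scaled to controls: 0 for no effect and ±100 for the full control effect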). The conditions noted are these: JNK3 lysate, c-Jun phosphorylation; series mostly up to 57.1 µM. The gist of the method: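 Biotinylated GST-cJun(1-79) served as substrate for JNK3 in HepG2 lysates stimulated with IL-1beta and TNF-alpha. ATP was 10 uM final, pH 7.6. Ser73 phosphorylation was quantified by AlphaScreen (680 nm excitation).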
A general note: Alpha assays give light when donor and acceptor beads are brought close together.

Assay [8] is described as follows: Cell Viability - NIH 3T3 (AID 541).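 Also: plate controls were DMSO alone for no effect and tamoxifen positive control for full effect; nearly all actives have a fitted effect of over 25% in size.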 The note with it: NIH 3T3 cell viability, qHTS; activity change, negative = cytotoxicity: at 92.2 µM (top of the series). The gist of the method:
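In this cytotoxicity screen, acute toxicity is scored as an ATP drop measured by CellTiter-Glo in NIH 3T3 fibroblasts following a 40 hr, 37 °C incubation with compound.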

Assay [9] is described as follows: Cell Viability - H-4-II-E (AID 543). Also: % is scaled to controls: 0 for no effect and ±100 for the full control effect; nearly all actives have a fitted effect of over 35% in size. The conditions noted are these: H-4-II-E rat hepatoma viability; series mostly up to 92.2 µM. The gist of the method:
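AC50 from Hill-modelled qHTS concentration-response curves. H-4-II-E rat hepatoma cells in complete medium, 40 hr exposure at 37 °C, viability by CellTiter-Glo ATP luminescence.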

The nature of assay [10]: Cell Viability - Mesenchymal (AID 546).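 Also: cells exposed to compound for 40 hours before reading.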 The conditions noted are these: mesenchymal cells viability, qHTS; activity change, negative = cytotoxicity: at 91.7 µM (top of the series). The method in brief:
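In this qHTS cytotoxicity format, glomerulus-derived human mesenchymal kidney cells received compound for 40 hr, then luciferase-based ATP quantitation. Concentration-response data were fitted with the Hill equation.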

Assay [11] in a line: Cellular Toxicity (caspase-3) HepG2 (AID 654).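 Also: cells exposed to compound for 16 hours before reading.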 The note with it: HepG2 caspase-3 activation, luminescence, 0% = DMSO only, 100% = tamoxifen; series mostly up to 92.2 µM. The gist of the method: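 Concentration-response AC50 values reflect caspase-3/7 induction in HepG2 cells after 16 hours of compound exposure, quantified by luminescence from liberated aminoluciferin and referenced to 100 uM tamoxifen as full stimulation.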

The nature of assay [12]: Cellular Toxicity (caspase-3) HUV-EC-C (AID 656). The note with it: HUV-EC-C cells, caspase-3 activation (apoptosis), vehicle = 0, 100 µM tamoxifen = 100%; series mostly up to 92.2 µM. The gist of the method: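 Read-out: luminescence proportional to caspase 3/7 activity, measured 20 min after adding Caspase-Glo 3/7 reagent. Cells (HUV-EC-C) had received compound for 16 hr at 37°C. Increases relative to DMSO and 100 uM tamoxifen gave concentration-response AC50 values.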

Assay [13] is described as follows: Cellular Toxicity (caspase-3) BJ (AID 658). The conditions noted are these: BJ fibroblasts, luminescence, normalized: DMSO 0%, staurosporine 100%; series mostly up to 91.7 µM. The method in brief:
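Plated BJ cells (1000/well) rested 5 hr, received compound for 16 hr at 37 °C, then Caspase-Glo 3/7 reagent for 1 hr at room temperature before luminescence reading.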

Assay [14] in a line: Cellular Toxicity (caspase-3) MRC-5 (AID 659). The conditions noted are these: MRC-5 cells, luminescence, normalized: DMSO 0%, 10 µM staurosporine 100%; series mostly up to 91.7 µM. The gist of the method:
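Apoptosis readout in MRC-5 cells: luciferase light generated after caspase 3/7 cleaves a peptide-aminoluciferin substrate, measured post 16 hr compound incubation at 37 °C.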

Assay [15] can be described thus: Cellular Toxicity (caspase-3) Mesangial (AID 660).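 Also: cells exposed to compound for 16 h before the caspase read.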 The conditions noted are these: mesangial cells, normalized: DMSO 0%, 100 µM tamoxifen 100%; series mostly up to 91.7 µM. The method in brief: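 AC50 values come from Hill-equation fits of caspase 3/7 activation, measured as Caspase-Glo luminescence in human glomerular mesangial cells exposed to compound for 16 h at 37 °C; 100% set by 100 uM tamoxifen.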

Assay [16] in a line: Cellular Toxicity (caspase-3) Hek293 (AID 664).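 Also: cells exposed to compound for 16 h at 37 °C before readout.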 The note with it: HEK293 caspase-3 activation, DMSO = 0%, 100 µM tamoxifen = 100%; series mostly up to 92.2 µM. The method in brief: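 Apoptosis readout: Caspase-Glo 3/7 signal in human HEK293 cells following 16-hour compound incubation. Responses scaled between DMSO baseline and 100 uM tamoxifen.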
Assay [17] in a line: Cellular Toxicity (caspase-3) Renal Proximal Tubule (AID 667).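 Also: cells exposed to compound for 16 hours at 37 °C before detection.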 The note with it: renal proximal tubule cells, primary cells freshly taken from rat, solvent-only wells 0%, staurosporine 100%; series mostly up to 91.7 µM. The method in brief:
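In qHTS format, rat primary proximal tubule cells seeded at 1000 per well are exposed to compounds for 16 hours at 37 °C. An increase in Caspase-Glo 3/7 luminescence indicates caspase activation.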

Assay [18] can be described thus: qHTS Assay for Identification of Small Molecule Inducers of Hypoxia Response (AID 2120; active = well fitted curve in the direction sought with a large enough effect in the signal ratio, with a control signal flat, not every such curve was filed as active; the % refers to the signal ratio; also: 0% is about no effect). The conditions noted are these: hypoxia response reporter cells, beta-lactamase ratio readout; series mostly up to 104 µM. The gist of the method:
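HRE-bla ME-180, 2500 cells/well, 0.5% dialyzed FBS medium; cpd titration, 17 h 37 degrees C; CCF4 2.5 h RT; Ex 405, Em 460/530 ratio -> %Activity, AC50.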

Assay [19] can be described thus: qHTS assay for small molecule antagonists of retinoid X receptor alpha signaling (AID 588546).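 Also: cells stimulated with 9-cis-retinoic acid as agonist; % is scaled to controls: 0 for no effect and ±100 for the full control effect.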 The conditions noted are these: HEK293T RXRa-UAS-bla, beta-lactamase ratio, antagonist mode; measured here: W530 green channel, cytotoxicity proxy. The method in brief: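 Beta-lactamase reporter inhibition, read as CCF4 fluorescence ratio (ex 405, em 460/530 nm) after 2 h at RT. HEK293T UAS-bla cells, 2500/well, were stimulated with 9-cis-RA at 500 or 100 nM final alongside test compound for 18 h at 37 C.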

Assay [20] deals with Peroxisome proliferator-activated receptor alpha (Homo sapiens) (UniProt Q07869). In words: qHTS assay for small molecule agonists of the peroxisome proliferator-activated receptor alpha (PPARalpha) signaling pathway (AID 651778). Also: % of control where 0% means no effect. The conditions noted are these: PathHunter PPARalpha complementation, chemiluminescence, 6 h; max response: stronger effect = higher value. The gist of the method:
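Cells plated at 2,000/well and held overnight at 37 C, 5% CO2, then compound added by pin tool for 6 hr; after PathHunter detection reagent and 60 min at room temperature, chemiluminescence from enzyme complementation was read.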

Values joined by “and” are separate entries in the source; they are usually repeats but may differ in a detail not shown here. Equal entries are not always repeated. Inconclusive results are not listed. Active and inactive are the calls of the source. Unless noted, calls follow the shape of the dose curve; as a rule, active = well fitted curve in the direction sought with a large enough effect; inconclusive = small, poorly fitted or top-dose-only effect, or another doubt; inactive = no such curve, though single readings can be large; an effect the other way counts as inactive or inconclusive.

Sequence of Peroxisome proliferator-activated receptor alpha (Homo sapiens) (Q07869 whole entry, looked up): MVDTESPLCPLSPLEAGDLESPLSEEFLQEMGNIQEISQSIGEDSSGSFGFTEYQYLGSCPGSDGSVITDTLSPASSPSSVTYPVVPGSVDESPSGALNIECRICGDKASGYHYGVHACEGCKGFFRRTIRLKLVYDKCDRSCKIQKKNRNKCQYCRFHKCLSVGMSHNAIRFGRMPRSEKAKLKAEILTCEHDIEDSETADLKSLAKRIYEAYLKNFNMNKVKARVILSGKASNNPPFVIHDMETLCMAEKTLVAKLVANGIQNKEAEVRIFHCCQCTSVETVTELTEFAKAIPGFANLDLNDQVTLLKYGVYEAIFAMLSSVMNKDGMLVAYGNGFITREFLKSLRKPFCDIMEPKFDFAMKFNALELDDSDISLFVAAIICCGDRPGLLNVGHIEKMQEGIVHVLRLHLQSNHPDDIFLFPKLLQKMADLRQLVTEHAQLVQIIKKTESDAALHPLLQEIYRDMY

Regarding `COc1c2ccoc2cc2oc(=O)ccc12`, the Potency in assay [1], in assay [2], in assay [3], in assay [4], in assay [5] and in assay [6] was > 92 µM (inactive) each time. The Potency result in assay [7], in assay [8] and in [9] was “inactive” in each case. Also, the activity change, negative = cytotoxicity in assay [10] is -14.2% (inactive). The molecule was called inactive in [11], in assay [12], in assay [13], in assay [14], in assay [15] and in [16]. In addition, the result in [17] and in assay [18] was inactive. In addition, the max response in assay [19] was -1.57%; in [20], -2.53% (inactive).

On to `CCCCCCCCO`, for which the Potency in [1], in assay [2], in assay [3], in assay [4], in assay [5] and in assay [6] was > 92 µM (inactive) in each case. In addition, the Potency entry in assay [7], in [8] and in assay [9] was “inactive” throughout. In addition, the activity change, negative = cytotoxicity in assay [10] is -3.19% (inactive). Moreover, the molecule was called inactive in assay [11], in assay [12], in assay [13], in assay [14], in assay [15] and in assay [16]. For the same molecule, the molecule was classed as inactive in assay [17] and in [18]. Further, the max response was -5.18% and -18.2% and -19.2% in assay [19]; 2.47% (inactive) and -5.18% (inactive) and -0.424% (inactive) in assay [20].

Regarding `ClCCCl`, the Potency in assay [1], in [2], in assay [3], in assay [4], in assay [5] and in assay [6] was > 92 µM (inactive) in each case. The Potency result in assay [7], in assay [8] and in [9] was “inactive” throughout. Further, the activity change, negative = cytotoxicity in assay [10] is 8.24% (inactive). In addition, the outcome in [11], in [12], in [13], in [14], in [15] and in assay [16] was inactive. In addition, the outcome in assay [17] and in [18] was inactive. For the same molecule, the max response is -8.92% and -8.87% and -8.24% in [19]; 1.65% (inactive) and -1.11% (inactive) in assay [20].

As for `COC(=O)CCCCC(=O)OC`, the Potency in [1], in [2], in assay [3], in [4], in assay [5] and in [6] was > 92 µM (inactive) in each case. The Potency entry in assay [7], in assay [8] and in [9] was “inactive” each time. For the same molecule, the activity change, negative = cytotoxicity in assay [10] was 1.32% (inactive). Moreover, the call in assay [11], in assay [12], in assay [13], in assay [14], in assay [15] and in assay [16] was inactive. Moreover, the call in assay [17] and in assay [18] was inactive. Besides, the max response is -7.1% and -4.41% and 10.6% in [19]; -1.36% (inactive) and -1.93% (inactive) and -0.772% (inactive) in assay [20].

As to `c1ccccc1`, the Potency in assay [1], in assay [2], in assay [3], in assay [4], in assay [5] and in assay [6] was > 92 µM (inactive) each time. In addition, the Potency result in [7], in assay [8] and in assay [9] was “inactive” in each case. For the same molecule, the activity change, negative = cytotoxicity in assay [10] is 7.51% (inactive) and 0.0243% (inactive). Further, the outcome in assay [11], in assay [12], in assay [13], in assay [14], in assay [15] and in assay [16] was inactive. The outcome in [17] and in assay [18] was inactive. In addition, the max response in assay [19] is 6.17% [middle of 4 runs]; in [20] it was -1.87% (inactive) [middle of 4 runs].

The record behind these values is PubChem BioAssay (NCATS).
